For test [1], the target named is T1, ETS1 (UniProt P14921).
T1 sequence: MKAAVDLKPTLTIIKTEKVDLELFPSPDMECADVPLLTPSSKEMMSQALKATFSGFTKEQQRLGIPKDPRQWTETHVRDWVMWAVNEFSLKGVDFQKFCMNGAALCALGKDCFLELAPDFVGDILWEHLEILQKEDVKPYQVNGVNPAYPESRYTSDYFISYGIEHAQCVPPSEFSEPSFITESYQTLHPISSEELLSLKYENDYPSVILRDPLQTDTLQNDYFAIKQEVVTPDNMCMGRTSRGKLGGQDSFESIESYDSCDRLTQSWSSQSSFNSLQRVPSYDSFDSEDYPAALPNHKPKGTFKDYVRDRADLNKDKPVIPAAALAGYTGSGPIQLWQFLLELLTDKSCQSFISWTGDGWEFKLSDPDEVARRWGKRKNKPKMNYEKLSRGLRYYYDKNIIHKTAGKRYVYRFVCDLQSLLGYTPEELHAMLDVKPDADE
In words: ETS1 binding intensity (PBM fluorescence), ETS1 alone (arbitrary fluorescence units); higher = stronger binding. The conditions noted are these: ETS1 concentration 1 nM; RUNX1 concentration 0 nM.

The target in test [2] is RUNX1 (UniProt Q01196). In words: RUNX1 binding intensity (PBM fluorescence), RUNX1 alone (arbitrary fluorescence units); higher = stronger binding. The conditions noted are these: RUNX1 concentration 2 nM; ETS1 concentration 0 nM. The protocol: (§1)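 Cooperative gcPBM on 36-bp genomic probes with neighbouring ETS1 and RUNX1 sites. Recombinant human RUNX1 (2 nM) was incubated alone or with ETS1 (25 nM) and detected with anti-RUNX1 antibody plus Alexa488 secondary. Values are medians over 4 replicate spots; the RUNX1+ETS1 data were normalised to the RUNX1-only data. The probes sit in constant array flanks that are not printed.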

Test [3] addresses T1, ETS1. In words: ETS1 binding intensity (PBM fluorescence) in presence of RUNX1, normalised to ETS1-only experiment (arbitrary fluorescence units); higher = stronger binding. The conditions noted are these: ETS1 concentration 1 nM; RUNX1 concentration 25 nM.
Test [4] has as its target RUNX1 (UniProt Q01196). The test is described as follows: RUNX1 binding intensity (PBM fluorescence) in presence of ETS1, normalised to RUNX1-only experiment (arbitrary fluorescence units); higher = stronger binding. The following applies: RUNX1 concentration 2 nM; ETS1 concentration 25 nM. On the procedure: as §1
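Wherever RUNX1 binding intensity (PBM fluorescence) in presence of ETS1, normalised to RUNX1-only experiment is given: Full-length recombinant human ETS1 or RUNX1 bound to double-stranded 36-bp genomic probes on microarrays, detected by protein-specific primary antibody and Alexa488 secondary, spot fluorescence as median of four replicate spots.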
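Wherever RUNX1 binding intensity (PBM fluorescence), RUNX1 alone is given: Full-length recombinant human RUNX1 bound to double-stranded 36-bp genomic probes on a high-density microarray, scored as Alexa488 fluorescence per spot via anti-RUNX1 antibody, median of four replicate spots.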

Chain of RUNX1 (Q01196 whole entry): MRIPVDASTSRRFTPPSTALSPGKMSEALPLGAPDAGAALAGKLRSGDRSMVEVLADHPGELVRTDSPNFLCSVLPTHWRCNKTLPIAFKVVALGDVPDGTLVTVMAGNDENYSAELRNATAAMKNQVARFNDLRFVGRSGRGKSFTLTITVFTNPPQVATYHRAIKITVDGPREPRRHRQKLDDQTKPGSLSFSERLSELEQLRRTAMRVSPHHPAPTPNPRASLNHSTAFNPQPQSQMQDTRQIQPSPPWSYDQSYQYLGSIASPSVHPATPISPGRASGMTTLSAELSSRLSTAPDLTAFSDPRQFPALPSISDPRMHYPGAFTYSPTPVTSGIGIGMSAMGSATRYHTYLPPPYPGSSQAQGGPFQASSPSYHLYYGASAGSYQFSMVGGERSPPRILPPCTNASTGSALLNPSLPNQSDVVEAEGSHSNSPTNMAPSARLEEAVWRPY

As for CACCTAAAGCCATTGGGATGTGGTTTCTCTTTTTCA, the ETS1 binding intensity with ETS1 [1] was determined as 388; with ETS1 [3], 894. Also, the RUNX1 binding intensity with RUNX1 [2] came out at 1040; with RUNX1 [4] it was 1010.

Take TTGGAAACAGACAGGAAGCCACAGGCAGTAAACATT: the ETS1 binding intensity is 3300 with ETS1 [1] and 3670 with ETS1 [3]. Further, the RUNX1 binding intensity with RUNX1 [2] stood at 753; with RUNX1 [4], 978.

With GCACTGTGGGAGGAAGTGGGTATGTGGTGAGCTCTT, the ETS1 binding intensity worked out at 1650 with ETS1 [1] and 4990 with ETS1 [3]. Moreover, the RUNX1 binding intensity in the test with RUNX1 [2] amounted to 856; with RUNX1 [4] it was 1560.

Take GCCAGGAGGACTTCCGGGTGGGTGTGGTATCTGCGA: the ETS1 binding intensity in the test with ETS1 [1] worked out at 1320; with ETS1 [3], 2540. Moreover, the values for the RUNX1 binding intensity with RUNX1 [2] and in the test with RUNX1 [4] were 780 and 2300, respectively.

With CACCTGGCCCGGACGGCTGCGGTCTGGAGGGCTGTC, the ETS1 binding intensity with ETS1 [1] was determined as 386; with ETS1 [3] it was 792. Further, the RUNX1 binding intensity with RUNX1 [2] worked out at 1650; with RUNX1 [4], 2050.

In the case of GCCGCCTCTTCCTGTGTTGCAAACCACAGGTCCACC, the ETS1 binding intensity with ETS1 [1] worked out at 1250; with ETS1 [3] it was 2340. Moreover, the RUNX1 binding intensity in the test with RUNX1 [2] stood at 1570; with RUNX1 [4] it was 4540.

As to GTGCTGAGCAGCTTCCCGTCTGCGGTGAAGACAGCC, the ETS1 binding intensity in the test with ETS1 [1] was found to be 396; with ETS1 [3], 1040. Besides, the figures for the RUNX1 binding intensity with RUNX1 [2] and in the test with RUNX1 [4] were 1150 and 1930, respectively.

Turning to CATTTACAGAAAAGGAAACCGCAAGTTTGAGCAAGT, the values for the ETS1 binding intensity with ETS1 [1] and in the test with ETS1 [3] were 976 and 2150, respectively. Further, the RUNX1 binding intensity stood at 25200 with RUNX1 [2] and 30700 in the test with RUNX1 [4].

As to GGGCTCCCAGAAGGATGTGGTTTCTGAGTACGTTGG, the ETS1 binding intensity is 582 with ETS1 [1] and 3520 with ETS1 [3]. Further, the figures for the RUNX1 binding intensity with RUNX1 [2] and in the test with RUNX1 [4] were 906 and 1260, respectively.

Turning to GCCTGAAGGACTTCCGGGAACCGCAAAGCACGGTGT, the ETS1 binding intensity with ETS1 [1] was 1620; with ETS1 [3] it was 3510. In addition, the RUNX1 binding intensity with RUNX1 [2] amounted to 1500; with RUNX1 [4] it was 3430.

As to GAGGTGCCGGAAGCCAGTAGGTGGTTTTGGGTGCTA, the figures for the ETS1 binding intensity in the test with ETS1 [1] and with ETS1 [3] were 1530 and 2120, respectively. For the same sequence, the results for the RUNX1 binding intensity in the test with RUNX1 [2] and with RUNX1 [4] were 695 and 1180, respectively.

For the sequence CTAGCTGTGGACAGGAAACGAGTGGTTTTTGTGATC, the ETS1 binding intensity turned out to be 5270 in the test with ETS1 [1] and 8040 with ETS1 [3]. Also, the RUNX1 binding intensity in the test with RUNX1 [2] worked out at 740; in the test with RUNX1 [4], 1400.

GCACTCGGATGTTGGCCGTAGTTGTGGTTATAGTTG: the ETS1 binding intensity in the test with ETS1 [1] turned out to be 464; with ETS1 [3], 1090. The figures for the RUNX1 binding intensity with RUNX1 [2] and with RUNX1 [4] were 1010 and 1110, respectively.

On to AGCTGCAGTTGGGCAGGAAACCACAATGTCGAAGAC, for which the ETS1 binding intensity turned out to be 2490 with ETS1 [1] and 5770 with ETS1 [3]. The results for the RUNX1 binding intensity in the test with RUNX1 [2] and with RUNX1 [4] were 1320 and 2400, respectively.

Take TGTGTAACTTCCTGGCTTTGGTGGTTTCCCCCTCCT: the ETS1 binding intensity with ETS1 [1] is 1150; in the test with ETS1 [3], 1390. Moreover, the RUNX1 binding intensity in the test with RUNX1 [2] was determined as 757; with RUNX1 [4], 2180.

Turning to AGCCCGCCGGAAACTAGCGTCACCGCGCCAAGGTTC, the values for the ETS1 binding intensity in the test with ETS1 [1] and in the test with ETS1 [3] were 1440 and 1250, respectively. In addition, the values for the RUNX1 binding intensity in the test with RUNX1 [2] and with RUNX1 [4] were 691 and 1160, respectively.

On to CTCCAGGGACAACCCGGAAACCACATTGCCCAGCGT, for which the ETS1 binding intensity in the test with ETS1 [1] came to 2230; with ETS1 [3], 6990. Besides, the RUNX1 binding intensity with RUNX1 [2] came to 982; with RUNX1 [4], 1500.

For GACCTGGGCAGGAAGAGCGGCATGTGGGGCCCCCTG, the ETS1 binding intensity with ETS1 [1] was determined as 875; with ETS1 [3] it was 795. Also, the RUNX1 binding intensity with RUNX1 [2] was found to be 714; in the test with RUNX1 [4], 874.

GATCTGTGCTCAGGATGTGGTGAGAGAATAAGGAAG: the ETS1 binding intensity came out at 1210 in the test with ETS1 [1] and 2870 in the test with ETS1 [3]. Moreover, the RUNX1 binding intensity was 753 with RUNX1 [2] and 1050 with RUNX1 [4].

GCTCATTTCCTGGCCGCTCCTGGGCTTCGCGGTGAG: the ETS1 binding intensity with ETS1 [1] was 498; in the test with ETS1 [3], 716. In addition, the RUNX1 binding intensity with RUNX1 [2] was 834; with RUNX1 [4], 1730.

(Values after the supplement of paper PMC10681739.)
